{"source": "PubChem BioAssay AID686979", "about": "(National Center for Advancing Translational Sciences (NCATS), 2013)", "note": "Hit rate of the full screen: of about 420,000 compounds, about 50,000 (12%) were called active. Entries that show only a call come without a potency. Roughly 26% stayed inconclusive and do not appear here. Calls come from the whole dose curve; as a rule, active = well fitted inhibition curve with a large enough effect; inconclusive = small, poorly fitted or top-dose-only effect; inactive = flat fitted curve, though single readings scatter. For the sample, actives were picked, then their nearest neighbours and some compounds at random. Potency is the fitted concentration of half-maximal effect.", "data": [{"experiment": "qHTS for Inhibitors of human tyrosyl-DNA phosphodiesterase 1 (TDP1): qHTS in cells in presence of CPT; note: nearly all actives have a fitted effect of over 55% in size", "details": "chicken DT40 Tdp1-/-;hTDP1 cells + 20 nM CPT, ATP luminescence, 48 h; series mostly up to 46.2 µM", "outline": "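Chicken DT40 Tdp1-/- cells complemented with human TDP1, 400 cells/well, exposed to compounds plus 20 nM camptothecin for at least 48 h at 37 C; viability read as ATP content by CellTiter-Glo luminescence.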", "values": [{"smiles": "CCc1nc2c(OCCOc3ccccc3)cccn2c1N(C)C(=O)c1ccc(OC)cc1", "Potency": "29.1 µM (active)"}, {"smiles": "COc1cc(C2C3C(=O)N(c4ccccc4)C(=O)C3ON2c2ccccc2)ccc1O", "note": "(stereo unspecified)", "Potency": "inactive"}, {"smiles": "COCC(=O)Nc1cc(C(=O)N2CCCC(c3ccccc3)CC2)c2c(c1)nc(-c1ccncc1)n2C", "note": "(stereo unspecified)", "activity change, negative = growth inhibition": "6.88% [at 9.04 µM] (inactive)"}, {"smiles": "COc1cc(/C=C2/C(=O)NN(c3cccc(Cl)c3)C2=O)cc(Br)c1O", "Potency": "inactive"}, {"smiles": "O=C(Nc1nnc(SCc2ccc(Cl)cc2Cl)s1)C1COc2ccccc2O1", "note": "(stereo unspecified)", "Potency": "inactive"}, {"smiles": "CCN(CC)c1ccc(NC(=O)CN2C(=O)c3cccnc3Oc3ccc(Cl)cc32)c(C)c1", "Potency": "9.2 µM (active)"}, {"smiles": "CCCCCC(O)(CCN1CCCCC1)c1ccccc1", "note": "(stereo unspecified)", "Potency": "inactive"}, {"smiles": "CCCCn1c(N)c(N(CC)C(=O)c2ccc(N(C)S(=O)(=O)c3ccc(C)cc3)cc2)c(=O)[nH]c1=O", "Potency": "inactive"}, {"smiles": "CC(=O)N1CCC2(CC1)CCN(c1ccncc1)CC2", "Potency": "inactive"}, {"smiles": "C#CCOCCOCCOCCNc1nc(N2CCN(C(=O)[C@H](CCCN=C(N)N)n3cc(C(N)[C@@H](C)CC)nn3)CC2)nc(N2CCN(C(=O)[C@H](CO)n3cc([C@@H](N)C(C)C)nn3)CC2)n1", "note": "(stereo partly specified)", "Potency": "inactive"}, {"smiles": "COc1cc(OC)c2c(c1)OC(=O)CC2c1cc(OC)c(OC)c(OC)c1", "note": "(stereo unspecified)", "Potency": "inactive"}, {"smiles": "CC(C)NC(=O)N1CCC2(CC1)CCN(C(=O)c1cccn1C)CC2", "Potency": "inactive"}, {"smiles": "Cc1ccc(C(=O)Nc2ccccc2F)cc1S(=O)(=O)N1CCOCC1", "Potency": "inactive"}, {"smiles": "CC1(C)C(C=C(Cl)Cl)C1C(=O)NC(O)C(=O)c1ccccc1", "note": "(stereo unspecified)", "Potency": "inactive"}, {"smiles": "CC(=O)NCc1ccc(-c2csc(NC(=O)CCCc3nc4ccccc4c(=O)[nH]3)n2)cc1", "Potency": "inactive"}, {"smiles": "Cc1nc2cc(NC(=O)NCc3ccccc3)ccc2o1", "Potency": "inactive"}, {"smiles": "CN(Cc1ccccc1)C(=O)CCc1ccccc1", "Potency": "inactive"}, {"smiles": "COc1ccc(S(=O)(=O)NCC(c2ccc(N(C)C)cc2)N2CCCC2)cc1", "note": "(stereo unspecified)", "Potency": "inactive"}, {"smiles": "CN(CC(=O)Nc1c(Cl)cccc1Cl)C(=O)CC1OC(=O)c2ccccc21", "note": "(stereo unspecified)", "Potency": "inactive"}, {"smiles": "CC(C)(C)c1ccc(S(=O)(=O)N2CCN(C(=O)c3ccc4c(c3)C(=O)N(Cc3ccncc3)C4=O)CC2)cc1", "Potency": "inactive"}, {"smiles": "COc1ccccc1N1CCN(S(=O)(=O)c2ccc3c(c2)NC(=O)CS3)CC1", "Potency": "inactive"}, {"smiles": "COc1ccc(NC(=O)CCCN2C(=O)CCn3nc(-c4cn(C)c5ccccc45)cc32)cc1OC", "Potency": "18.4 µM (active)"}, {"smiles": "COc1cc(C(=O)N2CCN(S(=O)(=O)c3ccc(C(C)C)cc3)CC2)ccc1OCC(=O)N1CCOCC1", "Potency": "inactive"}, {"smiles": "C1CC1Cc1noc(CN2CCN(CC3CC3)CC2)n1", "Potency": "inactive"}, {"smiles": "Fc1ccccc1Cc1ccc(Cl)nn1", "Potency": "inactive"}, {"smiles": "CC(C)NC(=S)N1CCN(S(C)(=O)=O)CC1", "Potency": "inactive"}, {"smiles": "Cc1ccc2occ(/C=N/NC(=O)c3ccccc3C)c(=O)c2c1", "Potency": "16.4 µM (active)"}, {"smiles": "Cc1ccc(CCNC(=O)c2ccc3c(c2)nc2n3CCC(C)C2)cc1", "note": "(stereo unspecified)", "Potency": "inactive"}, {"smiles": "Cc1cccc(C(=O)NNC(=O)c2cccc([N+](=O)[O-])c2)c1", "Potency": "inactive"}, {"smiles": "C=C(C)CNC(=S)N/N=C/c1ccccc1OCC(=O)O", "Potency": "inactive"}, {"smiles": "COc1cc(Br)cc2cc(S(=O)(=O)c3ccccc3)c(=O)oc12", "Potency": "inactive"}, {"smiles": "Cc1nc2ccccc2cc1O", "Potency": "inactive"}, {"smiles": "COc1ccc(-n2ccn(CC(=O)Nc3ccc(C)c(C)c3)c(=O)c2=O)cc1OC", "Potency": "inactive"}, {"smiles": "COc1ccccc1Cc1nc(-c2ccc(C)cc2)no1", "Potency": "inactive"}, {"smiles": "O=C(COC(=O)CCc1nc2ccccc2c(=O)[nH]1)Nc1ccc(N2CCOCC2)cc1", "Potency": "inactive"}, {"smiles": "Cc1cc(C)cc(OCC(=O)Nc2ccc(N3CCOCC3)cc2N2CCOCC2)c1", "Potency": "20.6 µM (active)"}, {"smiles": "Cc1cc(/C=N/n2cnnc2)c(C)n1-c1cccc(C(=O)O)c1", "Potency": "inactive"}, {"smiles": "COC(=O)[C@H]1[C@H]2C[C@H]3c4[nH]c5ccccc5c4CCN3C[C@@H]2CC[C@@H]1O", "Potency": "inactive"}, {"smiles": "COC(=O)[C@H](CC(C)C)NC(=O)N1CCCCC1C", "note": "(stereo partly specified)", "Potency": "inactive"}, {"smiles": "CCc1nnc(NC(=O)c2ccco2)s1", "Potency": "inactive"}, {"smiles": "O=C(CSc1ccccc1)Nc1cccc(S(=O)(=O)N2CCOCC2)c1", "Potency": "inactive"}, {"smiles": "O=S1(=O)CC(N2CCN(c3ccccn3)CC2)CN1Cc1ccc(F)cc1", "note": "(stereo unspecified)", "Potency": "inactive"}, {"smiles": "COc1ccc(CCNC(=O)COc2cc(C)cc3oc(=O)c(C)c(C)c23)cc1OC", "Potency": "inactive"}, {"smiles": "O=C(O)c1ccccc1OCc1ccccc1Cl", "Potency": "inactive"}, {"smiles": "COc1ccnc(Oc2ccccc2)n1", "Potency": "inactive"}, {"smiles": "COCCNc1nc(-n2nc(C)cc2C)nc2sc3c(c12)CCCC3", "Potency": "3.66 µM (active)"}, {"smiles": "CC(=O)NC(CC(=O)Nc1nccs1)c1ccccc1", "note": "(stereo unspecified)", "Potency": "inactive"}, {"smiles": "O=C(/C=C/c1ccccc1)Nc1nnc(SCC(=O)c2ccc3ccccc3c2)s1", "Potency": "inactive"}, {"smiles": "COc1cccc(C(=O)NNS(=O)(=O)c2ccc(F)cc2)c1", "Potency": "inactive"}, {"smiles": "Cc1ccc(C)c(-n2cc(CN3CCN(C(=O)c4ncn[nH]4)CC3)c(-c3ccccc3)n2)c1", "Potency": "inactive"}, {"smiles": "Cc1ccnc(NC(=O)CNC(=O)c2ccccc2)c1", "Potency": "inactive"}, {"smiles": "Cc1ccc2[nH]c3c(=O)n(CC(=O)NCCc4ccc(Cl)cc4)ncc3c2c1", "Potency": "inactive"}, {"smiles": "C/C(=N\\NC(=O)CCn1nc(C)cc1C)C(C)(C)C", "Potency": "inactive"}, {"smiles": "CCOc1ccc(N(CC)S(=O)(=O)N2CCCC(C(=O)NCc3ccc(SC)cc3)C2)cc1", "note": "(stereo unspecified)", "Potency": "23.1 µM (active)"}, {"smiles": "COc1ccccc1CNC(=O)COC(=O)c1sc(C)nc1C", "Potency": "inactive"}, {"smiles": "CCC(=O)N1CCc2cc(CNC(=O)Nc3ccccc3Cl)ccc21", "Potency": "inactive"}, {"smiles": "CCOC(=O)c1c(C)[nH]c(C(=O)NCCN2CCOCC2)c1C", "Potency": "inactive"}, {"smiles": "Cc1ccc(CSc2oc(-c3cccs3)nc2S(=O)(=O)c2ccc(C)cc2)cc1", "Potency": "13 µM (active)"}, {"smiles": "COc1ccc(C2=CC(c3cccc(OC)c3)n3nnnc3N2)cc1", "note": "(stereo unspecified)", "Potency": "inactive"}, {"smiles": "COC(=O)c1ccccc1SC1CC(=O)N(c2cccc(C)c2)C1=O", "note": "(stereo unspecified)", "Potency": "9.2 µM (active)"}, {"smiles": "CCOC(=O)N1CCN(C(=O)C2CCN(Cc3ccc(OC)cc3OC)CC2)CC1", "Potency": "inactive"}, {"smiles": "CC(=O)Oc1ccc2c(c1)C(=O)c1ccccc1C2=O", "Potency": "inactive"}, {"smiles": "O=C1CN(C(=O)c2ccccc2F)C(c2ccc(F)cc2)c2cc(F)ccc2N1", "note": "(stereo unspecified)", "Potency": "inactive"}, {"smiles": "O=C(CSc1nc2ccc(Nc3nc(N4CCOCC4)nc(N4CCOCC4)n3)cc2s1)NCc1ccco1", "Potency": "25.9 µM (active)"}, {"smiles": "Cc1cccc(CSc2nnc(NC(=O)CSc3nnc(C)s3)s2)c1", "Potency": "inactive"}, {"smiles": "CC1(OC(=O)CCc2ccccc2)C(=O)C=C2C=C(c3ccc(C#N)cc3)N(CCc3ccccn3)C=C2C1=O", "note": "(stereo unspecified)", "Potency": "inactive"}, {"smiles": "Cc1ccc(NC(=O)c2cnc(SCC(=O)NCC3CCCO3)n(C)c2=O)cc1", "note": "(stereo unspecified)", "Potency": "11.6 µM (active)"}, {"smiles": "Cc1ccc2c(c1)C1CN(C)CCC1N2S(=O)(=O)c1cccc(F)c1", "note": "(stereo unspecified)", "Potency": "inactive"}, {"smiles": "COc1ccccc1/C=C/C(=O)OCC(=O)NC1CCCCCC1", "Potency": "inactive"}, {"smiles": "O=C(O)c1ccc(/C=C2\\SC(=S)N(NC(=O)c3ccc(Br)cc3)C2=O)cc1", "Potency": "inactive"}, {"smiles": "CCC(C)NCCOCCOc1ccc(Br)cc1C", "note": "(stereo unspecified)", "Potency": "14.6 µM (active)"}, {"smiles": "COc1ccc(C)cc1-n1c(-c2ccc(C)cc2)cc2c1CC(C)(C)CC2=O", "Potency": "8.2 µM (active)"}, {"smiles": "Cc1nc2ccccc2c(C(=O)O)c1-c1ccccn1", "Potency": "inactive"}, {"smiles": "CC(=O)c1ccc(-c2cnc3c(NC=O)cc(-c4cccc(NS(C)(=O)=O)c4)cn23)cc1", "Potency": "23.1 µM (active)"}, {"smiles": "CC1CCN(C(=O)c2ccc(S(=O)(=O)Cc3cc(F)ccc3F)c([N+](=O)[O-])c2)CC1", "Potency": "6.51 µM (active)"}, {"smiles": "COC(=O)c1ccc(/C=N/N2C(C)CCCC2C)cc1", "note": "(stereo unspecified)", "Potency": "inactive"}, {"smiles": "COc1cccc(CNc2nc3nc4c(c(=O)n3[nH]2)CCC4)c1", "Potency": "inactive"}, {"smiles": "Cc1noc(C)c1C(=O)NCCc1ccc(S(N)(=O)=O)cc1", "Potency": "inactive"}, {"smiles": "Cc1ccc(-c2nc(=N)sn2Cc2ccccc2)cc1", "Potency": "4.47 µM (active)"}, {"smiles": "CCOc1ccc(S(=O)(=O)N2CCCCC2)cc1NC(=O)CN1CCCC1c1cccs1", "note": "(stereo unspecified)", "Potency": "3.66 µM (active)"}, {"smiles": "CCOc1cc2ccccc2cc1C(=O)Nc1ccccn1", "Potency": "inactive"}, {"smiles": "COc1ccc(NS(=O)(=O)c2cc3c(cc2C)N(C(C)=O)CCO3)cc1", "Potency": "inactive"}, {"smiles": "Cc1cc(C)cc(NC(=O)C2CCN(c3nc(C)cc(C)n3)CC2)c1", "Potency": "inactive"}, {"smiles": "Cc1ccc(Nc2nc(N3CCOCC3)nc(N3CCOCC3)n2)cc1Cl", "Potency": "23.1 µM (active)"}, {"smiles": "O=C(c1ccc(F)cc1)C1CCN(Cc2cn[nH]c2-c2ccccc2)CC1", "Potency": "inactive"}, {"smiles": "O=C(CCc1c[nH]c2ccccc12)NCCOc1ccccc1", "Potency": "inactive"}, {"smiles": "COCCNC(=O)c1ccc2c(c1)ncn2-c1ccc(C)c(Cl)c1", "Potency": "inactive"}, {"smiles": "COCCN(CCOC)c1nc(N)c2c(N)nc3c(c2c1C#N)CC(=O)N3Cc1ccc(Cl)cc1", "Potency": "inactive"}, {"smiles": "O=[N+]([O-])c1cc2ccccc2nc1-c1ccccc1", "Potency": "inactive"}, {"smiles": "Cc1nn(CC(=O)NC2CCCCC2)c(=O)c2cccn12", "Potency": "inactive"}, {"smiles": "CCn1cc(CNC(=O)c2cc([N+](=O)[O-])c(C)c([N+](=O)[O-])c2)cn1", "Potency": "inactive"}, {"smiles": "CCNc1nc(NC(C)C)nc(OCCOC(=O)c2ccccc2)n1", "Potency": "inactive"}, {"smiles": "CC(C)CC(N=C1NC(C)(C)Cc2ccccc21)C(=O)O", "note": "(stereo unspecified)", "Potency": "inactive"}, {"smiles": "CCCCCCCN=C(C)c1ccccc1O", "Potency": "inactive"}, {"smiles": "CCOC(=O)c1sc2nc(C)nc(Nc3ccc(OC)c(OC)c3)c2c1C", "Potency": "inactive"}, {"smiles": "Cc1cccc(Cc2c(C)nc3nc(SCc4ccccc4Cl)nn3c2C)c1", "Potency": "23.1 µM (active)"}, {"smiles": "COc1cc(OC)cc(C(=O)NCCc2csc3nc(-c4ccccc4F)nn23)c1", "Potency": "inactive"}, {"smiles": "COc1ccccc1N1CC(C(=O)Nc2ccc(S(=O)(=O)N3CCOCC3)cc2)CC1=O", "note": "(stereo unspecified)", "Potency": "inactive"}, {"smiles": "COc1ccc(Nc2cc(C(=O)NCCCN(C)c3ccccc3)c3ccccc3n2)c(OC)c1", "Potency": "13 µM (active)"}, {"smiles": "Cc1c(NC(=O)C(C)OC(=O)c2c3c(nc4ccccc24)CCC(C)C3)c(=O)n(-c2ccccc2)n1C", "note": "(stereo unspecified)", "Potency": "13 µM (active)"}, {"smiles": "COC(=O)C1CC2=C(CC(C)(C)CC2=O)N(c2ccccc2)C1=O", "note": "(stereo unspecified)", "Potency": "inactive"}]}]}
